Measured values from PubChem BioAssay (Tox21).
Records with an inconclusive call do not appear. Values without a mark were called inactive. The call rests on the fitted dose curve; in most records, active means well fitted inhibition curve with a large enough effect in the signal ratio in the repeat runs (not every such curve was filed as active); inconclusive means weak or mixed curves, or effect the other way; inactive means no such curve, though single readings can be large or run the other way; the % refers to the signal ratio.
On the % scale 0 is the no-effect control and ±100 the full control effect.

What follows are compounds tested against Bile acid receptor (Homo sapiens) (UniProt Q96RI1) (assay: qHTS assay to identify small molecule antagonists of the farnesoid-X-receptor (FXR) signaling pathway (AID 743217)). Conditions: HEK293T FXR-UAS-bla, beta-lactamase ratio, CDCA-stimulated, 16 h; series mostly up to 62.6 µM; activity change, negative = inhibition: at the top concentration.
Bile acid receptor (Homo sapiens), sequence (Q96RI1 whole entry, looked up): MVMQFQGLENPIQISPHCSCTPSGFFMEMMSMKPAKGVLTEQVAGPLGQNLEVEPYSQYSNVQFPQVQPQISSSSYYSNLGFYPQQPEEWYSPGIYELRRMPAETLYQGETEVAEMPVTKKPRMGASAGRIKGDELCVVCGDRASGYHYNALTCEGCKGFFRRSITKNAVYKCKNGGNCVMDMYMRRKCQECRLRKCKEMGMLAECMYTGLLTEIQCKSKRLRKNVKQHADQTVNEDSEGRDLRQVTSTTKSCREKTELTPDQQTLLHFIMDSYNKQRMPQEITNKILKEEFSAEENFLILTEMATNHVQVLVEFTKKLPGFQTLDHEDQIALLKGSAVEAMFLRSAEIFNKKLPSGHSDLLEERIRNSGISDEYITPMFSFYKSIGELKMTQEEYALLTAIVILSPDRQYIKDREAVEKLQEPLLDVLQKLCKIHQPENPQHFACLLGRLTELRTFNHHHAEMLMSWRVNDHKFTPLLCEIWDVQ
Text: U.S. Tox21 Program National Center for Advancing Translational Sciences [NCATS] NIH Chemical Genomics Center [NCGC] U.S. Environmental Protection Agency [EPA] National Institutes of Environmental Health Sciences [NIEHS] National Toxicology Program [NTP] U.S. Food and Drug Administration [FDA] Tox21 Assay Overview: The farnesoid-X-receptor (FXR), a nuclear hormone receptor, is highly expressed in liver, intestine, kidney and adrenal cortex. Natural ligands of FXR are the bile acids (Cholic acid, Chenodeoxy cholic acid etc). FXR is an important regulator of diverse metabolic pathways, including the bile acid homeostasis, lipid and glucose metabolisms. FXR regulates the expression of target genes by binding either as a monomer or as a heterodimer with the retinoid X receptor (RXR). Numerous studies have reported that FXR exerts protective function during cholestasis, diabetes, liver regeneration, and cancer. To identify compounds that inhibit FXR signaling, GeneBLAzer FXR-UAS-bla HEK 293T cell line (Invitrogen, Carlsbad, CA) containing a beta-lactamase reporter gene under the control of a UAS response element was used to screen the Tox21 10K compound library.
Tox21 Assay Protocol Summary: FXR-bla cells were dispensed at 5000 cells/5uL/well in 1536-well black wall/clear bottom plates using a Multidrop Combi (Thermo Fisher Scientific, Waltham, MA) dispenser. After the assay plates were incubated at 37C and 5% CO2 for 5 h, 23 nL of compounds dissolved in DMSO, positive controls or DMSO only was transferred to the assay plate by a Pintool station (Kalypsys, San Diego, CA), followed by addition of 1 uL Chenodeoxycholic acid (50 uM, final concentration in the wells). The assay plates were incubated at 37C for 16 h. After 1 uL of LiveBLAzerTM B/G FRET substrate was added using a Bioraptr Flying Reagent Dispenser (FRD) workstation (Beckman Coulter, Indianapolis, IN), the plates were incubated at room temperature for 2 h, and fluorescence intensity was measured by an Envision plate reader (PerkinElmer, Shelton, CT).
With `CCN1CC(CCN2CCOCC2)C(c2ccccc2)(c2ccccc2)C1=O` (stereo not given) the “activity change, negative = inhibition” value was 3.29%.
With `CN1CCN(C2=Nc3cc(F)ccc3Cc3ccccc32)CC1` the “activity change, negative = inhibition” value was -17.2%.
For `N#Cc1ccc(C(c2ccc(C#N)cc2)n2cncn2)cc1`, the “activity change, negative = inhibition” value was 0.944%.
For `CCC1(C)NC(=O)NC1=O` (stereo not given), the “activity change, negative = inhibition” value was 9.88%.
With `COc1cc(C)ccc1C(C)C` the “activity change, negative = inhibition” value was 3.06%.
`CCN(CC)CC1CCCCN1CC(=O)N1c2ccccc2C(=O)Nc2cccnc21` (stereo not given) was tested, and the “activity change, negative = inhibition” value was 0.978%.
In the case of `CCOc1ccc(OCC)c(Cl)c1`, the “activity change, negative = inhibition” value is reported as 1.69%.
For `OCCN(CCO)c1ccccc1`, the “activity change, negative = inhibition” value was 10.9%.
For `Oc1ccccc1C=NCc1ccccc1`, the “activity change, negative = inhibition” value was 4.16%.
With `CN1C(=O)CC(c2ccccc2)C1=O` (stereo not given) the “activity change, negative = inhibition” value was 11.2%.
For `C1CCOC1`, the “activity change, negative = inhibition” value was 0.941% [at 81.1 µM].
`CCCCCCCCc1ccc(S(=O)(=O)O)cc1` was tested, and the “activity change, negative = inhibition” value was 13.3%.
With `O=C1C=CC(=O)O1` the “activity change, negative = inhibition” value was 2.44% [at 81.1 µM].
For `O=c1[nH]cnc2c1ncn2[C@@H]1O[C@H](CO)[C@@H](O)[C@H]1O`, the “activity change, negative = inhibition” value was 2.2%.
`CC(C)C[C@H](NC(=O)OCC1c2ccccc2-c2ccccc21)C(=O)O` was tested, and the “activity change, negative = inhibition” value was -10%.
In the case of `CN1CCN(N)CC1`, the “activity change, negative = inhibition” value is reported as 10.2%.
In the case of `CNCCC(Oc1ccccc1OC)c1ccccc1` (stereo not given), the “activity change, negative = inhibition” value is reported as 0.691%.
In the case of `CC(C)(C)c1ccc(OC(=O)c2ccccc2O)cc1`, the “activity change, negative = inhibition” value is reported as -10.9%.
`CC(C)C(=O)OC/C=C/c1ccccc1` was tested, and the “activity change, negative = inhibition” value was -1.89%.
In the case of `COc1cc2c(cc1N)oc1ccccc12`, the “activity change, negative = inhibition” value is reported as -2.27% [at 81.1 µM].
In the case of `Cc1ccc([N+](=O)[O-])cc1Cl`, the “activity change, negative = inhibition” value is reported as 7.16% [at 81.1 µM].
With `ClC(Cl)Cl` the “activity change, negative = inhibition” value was 1.21%.
In the case of `CS(=O)(=O)c1ccc([C@@H](O)[C@@H](CF)NC(=O)C(Cl)Cl)cc1`, the “activity change, negative = inhibition” value is reported as 7.77%.
For `Oc1ccccc1F`, the “activity change, negative = inhibition” value was -2.96%.
In the case of `CCCCCCCCOC(=O)CCCCCCCCC(=O)OCCCCCCCC`, the “activity change, negative = inhibition” value is reported as -19.9%.
For `N#CSCC(=O)O`, the “activity change, negative = inhibition” value was 5.61%.
With `NC(=O)NS(=O)(=O)c1ccc(Cl)cc1` the “activity change, negative = inhibition” value was 11%.
`Cc1onc(-c2ccccc2)c1C(=O)Cl` was tested, and the “activity change, negative = inhibition” value was 8.14%.
With `CC(C)O` the “activity change, negative = inhibition” value was -0.284% [at 81.1 µM].
With `CC1(C)S[C@@H]2[C@H](NC(=O)C(C(=O)O)c3ccccc3)C(=O)N2[C@H]1C(=O)O` (stereo not given in full) the “activity change, negative = inhibition” value was 0.366%.
In the case of `OCc1ccccc1O`, the “activity change, negative = inhibition” value is reported as 9.81%.
For `CC(=O)N[C@@H](CC(C)C)C(=O)O`, the “activity change, negative = inhibition” value was 2.78%.
With `C=CCc1cc(OC)c(O)c(C(=O)NCCO)c1` the “activity change, negative = inhibition” value was 9.34%.
With `CC1=C(O)C(=O)OC1C` (stereo not given) the “activity change, negative = inhibition” value was -2.26%.
For `CN1[C@@H]2CC[C@H]1CC(OC(=O)c1c[nH]c3ccccc13)C2` (stereo not given in full), the “activity change, negative = inhibition” value was -7.99%.
With `C=CC(C)(O)CC/C=C(\C)CCC=C(C)C` (stereo not given) the “activity change, negative = inhibition” value was -8.33%.
In the case of `CC(=O)OC1C2(C)CCC(C2)C1(C)C` (stereo not given), the “activity change, negative = inhibition” value is reported as -5.46%.
`O=c1oc2c(O)c(O)cc3c(=O)oc4c(O)c(O)cc1c4c23` was tested, and the “activity change, negative = inhibition” value was 2.29% [at 29.1 µM].
With `CC1(C)O[C@@H]2C[C@H]3[C@@H]4CCC5=CC(=O)CC[C@]5(C)[C@@]4(F)[C@@H](O)C[C@]3(C)[C@]2(C(=O)CCl)O1` the “activity change, negative = inhibition” value was 1.27%.
For `CC(C)C(=O)OCC(C)(C)C(O)C(C)C` (stereo not given), the “activity change, negative = inhibition” value was -8.49% [at 81.1 µM].
